# Results: PubChem BioAssay (NCI)
# Where “and” joins values, the source holds several entries; their conditions need not be identical. Equal entries are not always repeated. Compounds without any hit were thinned out: in the full panel of roughly 83,000, 20% have a hit.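 Activity criterion: percent growth below 10, measured after cells in 96-well plates were exposed to a single compound concentration for 48 hours.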 Calls of active or inactive are those of the source.
# Tests used:
# Experiment in all cases: NCI-60 one-dose screen, 48 h (100 = growth as untreated, 0 = no growth, -100 = all killed)
# Conditions in all cases: 10 µM unless noted
# SK-MEL-2 melanoma = test system: SK-MEL-2 melanoma
# EKVX NSCLC = test system: EKVX NSCLC
# SN12C renal = test system: SN12C renal
# UO-31 renal = test system: UO-31 renal
# TK-10 renal = test system: TK-10 renal
# ACHN renal = test system: ACHN renal
# CAKI-1 renal = test system: CAKI-1 renal
# A498 renal = test system: A498 renal
# CCRF-CEM leukemia = test system: CCRF-CEM leukemia
# MOLT-4 leukemia = test system: MOLT-4 leukemia
# SR leukemia = test system: SR leukemia
# RPMI-8226 leukemia = test system: RPMI-8226 leukemia
# OVCAR-8 ovarian = test system: OVCAR-8 ovarian
# OVCAR-5 ovarian = test system: OVCAR-5 ovarian
# OVCAR-4 ovarian = test system: OVCAR-4 ovarian
# SK-OV-3 ovarian = test system: SK-OV-3 ovarian
# IGROV1 ovarian = test system: IGROV1 ovarian
# OVCAR-3 ovarian = test system: OVCAR-3 ovarian
# HS 578T breast = test system: HS 578T breast
# NCI/ADR-RES ovarian = test system: NCI/ADR-RES ovarian
Compound,growth (SK-MEL-2 melanoma),growth (EKVX NSCLC),growth (SN12C renal),growth (UO-31 renal),growth (TK-10 renal),growth (ACHN renal),growth (CAKI-1 renal),growth (A498 renal),growth (CCRF-CEM leukemia),growth (MOLT-4 leukemia),growth (SR leukemia),growth (RPMI-8226 leukemia),growth (OVCAR-8 ovarian),growth (OVCAR-5 ovarian),growth (OVCAR-4 ovarian),growth (SK-OV-3 ovarian),growth (IGROV1 ovarian),growth (OVCAR-3 ovarian),growth (HS 578T breast),growth (NCI/ADR-RES ovarian)
COc1ccccc1C(C)=O,109% (inactive),98% (inactive),118% (inactive) and 108% (inactive),89.4% (inactive) and 96.5% (inactive),118% (inactive) and 99.4% (inactive),105% (inactive) and 102% (inactive),99.5% (inactive) and 112% (inactive),92% (inactive) and 108% (inactive),102% (inactive),95.4% (inactive) and 99.1% (inactive),95.8% (inactive) and 86% (inactive),90.6% (inactive) and 100% (inactive),105% (inactive) and 96.7% (inactive),117% (inactive) and 106% (inactive),111% (inactive) and 105% (inactive),103% (inactive) and 102% (inactive),119% (inactive) and 109% (inactive),106% (inactive) and 110% (inactive),88.2% (inactive),106% (inactive) and 113% (inactive)
CC(C)CNC(=O)c1ccccc1C(=O)NC1(C(=O)NCC(C)C)CCCC1,103% (inactive) and 100% (inactive),96.7% (inactive) and 109% (inactive),99.8% (inactive) and 107% (inactive),83.5% (inactive) and 86.1% (inactive),111% (inactive) and 114% (inactive),102% (inactive) and 104% (inactive),90.6% (inactive) and 98% (inactive),84.2% (inactive) and 123% (inactive),88.4% (inactive) and 104% (inactive),102% (inactive) and 88.6% (inactive),110% (inactive) and 90.5% (inactive),105% (inactive),101% (inactive) and 104% (inactive),98.6% (inactive) and 98.3% (inactive),107% (inactive) and 111% (inactive),107% (inactive) and 99.5% (inactive),111% (inactive) and 102% (inactive),116% (inactive) and 109% (inactive),110% (inactive) and 105% (inactive),106% (inactive) and 105% (inactive)
CCN(CC)CCC(CNc1ccnc2cc(Cl)ccc12)c1ccc(OC)cc1 (stereo not drawn),101% (inactive) and 61.7% (inactive),69.6% (inactive) and 85.6% (inactive),71.4% (inactive) and 60.8% (inactive),-5.93% (active) and -3.07% (active),58.5% (inactive) and 46.3% (inactive),37.5% (inactive) and 33.3% (inactive),55.6% (inactive) and 21.6% (inactive),38.2% (inactive) and 28.7% (inactive),63.4% (inactive) and 45.8% (inactive),52.3% (inactive) and 52.5% (inactive),-26% (active) and -16.4% (active),60.1% (inactive) and 39% (inactive),63.6% (inactive) and 46% (inactive),76.1% (inactive) and 89.4% (inactive),29.8% (inactive) and 47.4% (inactive),92.7% (inactive) and 78.5% (inactive),52.3% (inactive) and 38% (inactive),84.3% (inactive) and 80.9% (inactive),74% (inactive),76.7% (inactive) and 72.8% (inactive)
CC(C)Cc1ccc(C(C)C(=O)NCc2ccc(Cn3c(=O)sn(CCCCl)c3=O)cc2)cc1 (stereo not drawn),103% (inactive) and -3.28% (active),89.3% (inactive) and -64.7% (active),98.7% (inactive) and -60.5% (active),77% (inactive) and -100% (active),88% (inactive) and -91.9% (active),97.3% (inactive) and -100% (active),87.1% (inactive) and -86.6% (active),87.8% (inactive) and 55.6% (inactive),53.4% (inactive) and 3.84% (active),90.4% (inactive) and 0.866% (active),108% (inactive) and 3.82% (active),99.8% (inactive) and -30.9% (active),94.5% (inactive) and -3.85% (active),105% (inactive) and -52.9% (active),79.8% (inactive) and -94.2% (active),107% (inactive) and 69.5% (inactive),99.3% (inactive) and -79.1% (active),98.2% (inactive) and -83.4% (active),106% (inactive) and -11% (active),99.4% (inactive) and -32.1% (active)
CN(C)c1ccc(/C=C(\C#N)c2ccccc2)cc1,-36% (active) and 11.7% (inactive) and 22.8% (inactive),53.9% (inactive) and 45.7% (inactive) and 56.9% (inactive),66.5% (inactive) and 62.2% (inactive) and 39.1% (inactive),29.1% (inactive) and 53.1% (inactive) and 42.5% (inactive),57.8% (inactive) and 43.1% (inactive) and 54.9% (inactive),50.3% (inactive) and 65.3% (inactive) and 52.2% (inactive),41.1% (inactive) and 43.3% (inactive),63.6% (inactive) and 29.8% (inactive) and 0.464% (active),-17.2% (active) and 23.6% (inactive) and 6.64% (active),25.2% (inactive) and 35.6% (inactive) and 34.9% (inactive),-18.5% (active) and 14.1% (inactive) and 8.15% (active),-23% (active) and 37.2% (inactive) and 10.1% (inactive),26.9% (inactive) and 43.7% (inactive) and 38% (inactive),41.5% (inactive) and 62.4% (inactive) and 55.4% (inactive),48.4% (inactive) and 61.8% (inactive) and 78.6% (inactive),30.9% (inactive) and 32.4% (inactive) and 29.9% (inactive),-39.9% (active) and 52.4% (inactive) and 43.5% (inactive),-57.9% (active) and 11.6% (inactive) and -12.2% (active),–,-41.2% (active) and 13.3% (inactive) and 20.9% (inactive)
N/C(=N\N=C\c1ccc2c(c1)OCO2)N/N=C\c1ccc2c(c1)OCO2,103% (inactive) and 136% (inactive),113% (inactive),107% (inactive) and 89% (inactive),99.5% (inactive) and 77.3% (inactive),140% (inactive) and 153% (inactive),111% (inactive) and 97.7% (inactive),99% (inactive) and 103% (inactive),121% (inactive) and 85.9% (inactive),50.6% (inactive) and 45.3% (inactive),95.4% (inactive) and 50.3% (inactive),-8.73% (active),98.5% (inactive) and 67.3% (inactive),102% (inactive) and 95% (inactive),122% (inactive) and 96.9% (inactive),93.8% (inactive),118% (inactive) and 111% (inactive),112% (inactive) and 96.8% (inactive),126% (inactive) and 101% (inactive),–,101% (inactive) and 82.6% (inactive)
CCCCOc1cc(C(=O)NCCN(CC)CC)c2ccccc2n1,120% (inactive) and 99.6% (inactive),74.9% (inactive),86.7% (inactive) and 93.5% (inactive),59.1% (inactive) and 78% (inactive),100% (inactive),90.1% (inactive) and 99.7% (inactive),73.6% (inactive) and 92.8% (inactive),81.1% (inactive) and 95.4% (inactive),89.4% (inactive),98% (inactive) and 101% (inactive),101% (inactive) and 93% (inactive),85.4% (inactive) and 93.6% (inactive),92.9% (inactive) and 81.8% (inactive),91.4% (inactive) and 97.6% (inactive),94.2% (inactive) and 101% (inactive),112% (inactive) and 92.8% (inactive),102% (inactive) and 111% (inactive),114% (inactive) and 101% (inactive),92.3% (inactive) and 128% (inactive),92.2% (inactive) and 99.3% (inactive)
